# Sampled rows, rich in hits. Any-hit rate of the full collection: about 14%.
# HCV inh = qHTS Assay for Inhibitors of Hepatitis C Virus (HCV) | Huh7.5.1 HCVcc-Cre infection, luciferase reporter, 44 h | Potency, µM (highest dose often 41.8 µM), for the others: at the top dose activity change, negative = inhibition, actives largely listed as inhibitors | hit rate 3.4% among 340,000; also: potency is read from the fitted curve at half-maximal effect
#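 Infectious HCVcc-Cre (~0.5 moi) was added to cells just after compound, with cells seeded 4 h earlier at 1,000 per well. Luciferase activity after 44 h culture reported infection; substrate was incubated 15 min at room temperature before reading.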
# Marburg entry inh = qHTS for inhibitors of binding or entry into cells for Marburg Virus | Marburg virus pseudotyped entry inhibition, cell reporter | Potency, µM (top dose mostly 37.8 µM), for the others: at the top dose activity change, negative = inhibition, most hits filed as inhibitors | hit rate 1.8% among 300,000 | AID 540276, 2011; calls by dose curve; tested in HEK293 cells; also: potency is read from the fitted curve at half-maximal effect
# HCMV antiviral = qHTS Assay for inhibitors of the human cytomegalovirus (HCMV); hit rate 4.5% among 410,000; activity change, negative = inhibition, % at 57.5 µM; HFF cells, HCMV-luciferase reporter, 72 h; active compounds read low; AID 1259415, 2018; in the data active = activity change below about -60%; inconclusive = no clear call, values can overlap the other calls; inactive = above about -39%
#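 Two compound doses tested in HFFs infected with HCMV-luciferase, MOI 1 PFU/cell, 72 h at 37C. Lysate luminescence read with OneGlo; data normalized against buffer-only and 10uM Salinomycin inhibitor controls.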
# LASV entry inh = qHTS for Inhibitors of binding or entry into cells for Lassa Virus; hit rate 1.2% among 300,000; Lassa virus pseudotype entry inhibition, cell reporter; Potency, µM (top dose mostly 37.9 µM), inactives show top-dose activity change, negative = inhibition, hits mostly inhibitors; calls by dose curve; tested in HEK293 cells; also: potency is read from the fitted curve at half-maximal effect; nearly all actives have a fitted effect of over 50% in size
# Pf growth 96h = Primary qHTS for delayed death inhibitors of the malarial parasite plastid, 96 hour incubation | P. falciparum luciferase reporter growth, 96 h | Potency, µM (series often up to 28.7 µM), inactives show at the highest dose activity change, negative = inhibition, actives largely listed as inhibitors | hit rate 6.9% among 320,000 | AID 504834, 2011; also: potency is read from the fitted curve at half-maximal effect
#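 Two-generation exposure (96 h) targets delayed-death phenotype. Reporter parasites carrying integrated firefly luciferase, in red cells at 2% hematocrit and 0.05% parasitemia final, kept at 37 C, 5% CO2; luminescence loss indicates inhibition.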
# Pf growth 48h = Primary qHTS for delayed death inhibitors of the malarial parasite plastid, 48 hour incubation; hit rate 5.9% among 310,000; P. falciparum luciferase growth in erythrocytes, 48 h; Potency, µM (highest dose often 28.7 µM), inactives show at the highest dose activity change, negative = inhibition, most hits filed as inhibitors; also: potency is read from the fitted curve at half-maximal effect
#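 Luminescence readout; reporter = integrated firefly luciferase in P. falciparum. RBC culture at 2% hematocrit, 0.1% parasitemia final, 37 C/5% CO2; decreased signal taken as growth inhibition.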
# * hit, by the source's call; ? = inconclusive; nt = no result given; + = active, no number; [ ] = dose if it differs, or a comment. Unless noted, calls follow the shape of the dose curve; as a rule, active = well fitted inhibition curve with a large enough effect; inconclusive = small, poorly fitted or top-dose-only effect, or another doubt; inactive = no such curve, though single readings can be large or run the other way. % is scaled to controls: 0 for no effect and ±100 for the full control effect.
SMILES,HCV inh,Marburg entry inh,HCMV antiviral,LASV entry inh,Pf growth 96h,Pf growth 48h
O=C(O)c1ccc(N/N=C/c2cn(Cc3ccc(F)cc3)c3ccccc23)cc1,-2%,1%,-21,nt,79%,24%
Cc1ccc(-n2ncc3c(=O)n(CC(=O)N4CCCCCC4)cnc32)cc1,-1%,12%,-16,-1%,nt,-4%
CC1Cc2ccccc2N1CC(=O)Nc1ccc(Cl)c(S(=O)(=O)N(C)C)c1 (stereo not drawn),-17%,-17%,-32,-10%,-54%,9.3µM*
O=C(O)c1ccc(S(=O)(=O)N2CCCc3ccccc32)cc1,15%,nt,34,nt,-2%,13%
COc1cc2c(cc1OC)CN(C1CC(=O)N(c3c(C)cccc3C)C1=O)CC2 (stereo not drawn),-2%,?,85,0%,?,6.6µM*
O=C(NCCCN1CCN(c2ccc(F)cc2)CC1)c1sc2ncccc2c1-n1cccc1,nt,nt,-19,-2%[46.1 µM],nt,nt
CCc1ccc(-n2c(=O)c3c4c(sc3n(Cc3cc(=O)n5c(C)cccc5n3)c2=O)CCC4)cc1,nt,4%[46.1 µM],6,13%[46.1 µM],nt,nt
O=C(O)c1ccc(S(=O)(=O)c2ccc3c(c2)C(=O)N(c2ccc(O)cc2)C3=O)cc1,15%,nt,?,nt,13%,-3%
CCCOc1ccc(NC(=O)CC2C(=O)N(c3cccc(C)c3)C(=O)N2CCc2ccncc2)cc1 (stereo not drawn),nt,nt,-7,-3%[46.1 µM],nt,nt
Cc1ccc(-c2c(CN3CCN(c4cccc(C)c4C)CC3)csc2C)cc1,nt,nt,-14,22%[46.1 µM],nt,nt
C[C@H]1CN([C@@H](C)CO)C(=O)CCCn2nncc2CO[C@@H]1CN(C)Cc1ccc2cccnc2c1,nt,nt,-29,nt,nt,nt
Cn1c(-c2cccc(OCc3ccccc3)c2)nc2c1c(=O)[nH]c(=O)n2Cc1ccccc1,3%,-8%,-15,?,nt,18%
CCOC(=O)N1CCc2c(sc(NCc3cc(OC)ccc3OC)c2C(=O)Nc2cc(OC)ccc2OC)C1,nt,nt,-5,7%[46.1 µM],nt,nt
COc1ccccc1NC(=O)c1ccc2c(Cl)c3c(nc2c1)CCCC3,nt,11%[46.1 µM],-9,6%[46.1 µM],nt,nt
CN(Cc1ccccc1)C(CNS(=O)(=O)c1ccccc1)c1ccccc1 (stereo not drawn),nt,nt,8,nt,nt,nt
CCOc1ccc(-n2c(SCC(=O)Nc3cc(C)on3)nnc2-c2c[nH]c3ccccc23)cc1,16%,-4%,-27,?,5.9µM*,nt
O=C(NCc1ccccc1Cl)c1ccc(Cn2c(SCc3ccccc3)nc3cccnc32)cc1,nt,nt,9,25%[46.1 µM],nt,nt
Nc1nc(NCC2CCCO2)nc(Nc2ccc(F)cc2)c1[N+](=O)[O-] (stereo not drawn),-2%,2%,-39,-19%,5.9µM*,?
Cc1ccc2nc(Nc3ccc(C)c(F)c3)c3nncn3c2c1,nt,7%[46.1 µM],-7,?,nt,nt
CCc1cccc(CC)c1NC(=O)CN1CC(C)SC1=NC1CCCCC1 (stereo not drawn),4%,?,-63*,?,?,?
CC1CCCN(CCCNC(=O)c2cn(C)c3ccc(S(=O)(=O)N(C)C4CCCCC4)cc3c2=O)C1 (stereo not drawn),0%,19%[46.1 µM],-12,20%[46.1 µM],21%,13µM*
COc1cccc(NC(=O)c2cnc(SCC(=O)NCc3ccc4c(c3)OCO4)n(C)c2=O)c1,-6%,21%,-26,-11%,40%,14%
Cc1cccc(NC(=O)CN(C)S(=O)(=O)c2ccc3c(c2)n(C)c(=O)c(=O)n3C)c1C,4%,-25%[46.1 µM],0,?,?,-10%
Cc1ccc(CNCC2CCCO2)o1 (stereo not drawn),7%,21%,25,7%,13µM*,-3%
C=CCOC1=CS(=O)(=O)N(Cc2ccc(Br)cc2)c2ccc(Br)cc21,20µM*,nt,16,nt,nt,nt
SMILES,HCV inh,Marburg entry inh,HCMV antiviral,LASV entry inh,Pf growth 96h,Pf growth 48h
COc1ccc2c(c1)C(=O)[C@@H](OC(=O)NCCc1ccc(OC)c(OC)c1)[C@H](c1ccc(OC)c(Br)c1)O2,nt,-20%[14.2 µM],nt,nt,nt,nt
O=C(O)c1cccc(NS(=O)(=O)c2ccc(S(=O)(=O)N3CCOCC3)cc2)c1,10%,nt,-76*,nt,33%,12%
Cc1ccc(NC(=O)CCc2c(C)nc3cc(-c4ccccc4)nn3c2C)cc1F,nt,-23%[46.1 µM],-32,-9%[46.1 µM],nt,nt
COc1cc(F)ccc1Oc1cccc2c1S(=O)(=O)N(C1CC1)C[C@@H](COCc1ccccc1)O2,nt,nt,-30,?,nt,nt
CCC1=Nc2cc(C(=O)NCCc3ccccc3)ccc2Sc2ccc(Cl)cc21,nt,-14%[46.1 µM],4,?,nt,nt
COc1cc(OC)cc(-c2c(-c3cccs3)c3cc(-c4ccc(OC)c(F)c4)ccc3n2C)c1,?,nt,-31,nt,?,?
C[C@@H](c1ccccc1)N1C[C@H](COCc2ccccc2)Oc2cc(N3CC[C@H](N(C)C)C3)ccc2S1(=O)=O,nt,nt,-61*,nt,nt,nt
C[C@H](NC(=O)c1ccccc1)C(=O)N1CCN(Cc2ccc3c(c2)OCO3)CC1,6%,nt,8,nt,nt,nt
CCn1cnc2sc(C(=O)Oc3ccc(Br)cc3)c(C)c2c1=O,-30%,23%[46.1 µM],-31,4%,2.9µM*,54%
COC(=O)CCCC(=O)NC(C)c1cnn(-c2ccccc2C)c1C (stereo not drawn),5%,-12%[46.1 µM],?,0%[46.1 µM],13µM*,24%
O=CNc1ccc2c(c1)Cc1cc([N+](=O)[O-])ccc1-2,?,?,0,-1%,nt,nt
C=CCOC(=O)N[C@H](c1ccco1)C(C(C)=O)C(C)=O,nt,9%[14.2 µM],nt,nt,nt,nt
Cc1ccc(Cn2c(O)c(N=NC(=S)Nc3ccccc3F)c3cc(S(=O)(=O)N4CCOCC4)ccc32)cc1,?,nt,0,nt,1%,3.3µM*
COC(=O)c1[nH]c2cc(OC)c(OC)cc2c1/C=N/Nc1ccccc1,10µM*,nt,100,nt,?,0%
CC(=O)c1ccc2c(c1)N(CCCN1CCN(CCO)CC1)c1ccccc1S2,nt,nt,nt,nt,13µM*,13µM*
Cc1cc(C)cc(N(CC(=O)Nc2ccc(-c3nc4ccc(C)cc4s3)cc2)S(C)(=O)=O)c1,-26%,?,48,10%,4.1µM*,77%
COc1ccc(C2=CC(=O)C=CC2=O)cc1,nt,nt,nt,nt,10µM*,9.3µM*
O=C(c1cccs1)N1CCCC(c2nc3c(nnn3Cc3c(Cl)cccc3Cl)c(=O)[nH]2)C1 (stereo not drawn),-13%,?,-30,8%[46.1 µM],?,13µM*
COc1cc([C@@H]2[C@H]3CNCC=C3C(C#N)=C(N)C2(C#N)C#N)ccc1OC(C)C,?,?,20,-4%,-12%,13µM*

# Bioassay records: PubChem BioAssay, National Center for Advancing Translational Sciences (NCATS)
